Measurements from PubChem BioAssay AID1159580 (chemical genetic matrix, 2015).
Values joined by “and” are separate entries in the source; they are usually repeats but may differ in a detail not shown here. Identical values can stand only once. Hit rate of the full screen: of about 5,500 compounds, about 2,000 (36%) were called active. Another 18% or so got no clear call; they are omitted. Rule as the data show it: active = normalized growth mostly below about 0.91 (no sharp cut-off); inconclusive = no clear call, values can overlap the other calls; inactive = mostly above about 0.92. The list shows a part of the results.

Assay: chemical genetic growth profiling, strain panel (AID 1159580);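 also: tested at 20 µM; growth read once vehicle control cultures reached saturation at 30 °C; 1 = growth at the plate median or of vehicle wells; lower values mean less growth of the strain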
Conditions: S. cerevisiae deletion strains, growth OD

Measured: normalized growth

O=C1c2ccccc2C(=O)c2c1ccc(O)c2O
active: locus YAL021C, strain ccr4, stronger effect = lower value 0.213 | locus YAL026C, strain drs2, stronger effect = lower value 0.273 | locus YAL030W, strain snc1, stronger effect = lower value 0.578 | locus YBL061C, strain skt5, stronger effect = lower value 0.44 | locus YBR009C, strain hhf1, stronger effect = lower value 0.532 | locus YBR021W, strain FUR4, stronger effect = lower value 0.671 | locus YBR023C, strain chs3, stronger effect = lower value 0.38 | locus YBR171W, strain sec66, stronger effect = lower value 0.681 | locus YBR229C, strain ROT2, stronger effect = lower value 0.399 | locus YBR231C, strain swc5, stronger effect = lower value 0.3 | locus YBR279W, strain paf1, stronger effect = lower value 0.512 | locus YCL011C, strain gbp2, stronger effect = lower value 0.501 | locus YCL016C, strain dcc1, stronger effect = lower value 0.564 | locus YCL029C, strain bik1, stronger effect = lower value 0.342 | locus YCL061C, strain MRC1, stronger effect = lower value 0.608 | locus YCL069W, strain vba3, stronger effect = lower value 0.52 | locus YCR088W, strain abp1, stronger effect = lower value 0.679 | locus YDL005C, strain med2, stronger effect = lower value 0.663 | locus YDL035C, strain GPR1, stronger effect = lower value 0.231 | locus YDL040C, strain nat1, stronger effect = lower value 0.703 | locus YDL074C, strain BRE1, stronger effect = lower value 0.178 | locus YDL101C, strain DUN1, stronger effect = lower value 0.235 | locus YDL185W, strain tfp1, stronger effect = lower value 0.816 | locus YDL192W, strain arf1, stronger effect = lower value 0.301 | locus YDR001C, strain nth1, stronger effect = lower value 0.722 | locus YDR069C, strain doa4, stronger effect = lower value 0.401 | locus YDR101C, strain arx1, stronger effect = lower value 0.549 | locus YDR137W, strain rgp1, stronger effect = lower value 0.261 | locus YDR159W, strain sac3, stronger effect = lower value 0.722 | locus YDR162C, strain NBP2, stronger effect = lower value 0.0628 | locus YDR297W, strain sur2, stronger effect = lower value 0.559 | locus YDR318W, strain mcm21, stronger effect = lower value 0.34 | locus YDR334W, strain swr1, stronger effect = lower value 0.298 | locus YDR335W, strain msn5, stronger effect = lower value 0.56 | locus YDR388W, stronger effect = lower value 0.149 | locus YDR392W, strain spt3, stronger effect = lower value 0.321 | locus YDR502C, strain sam2, stronger effect = lower value 0.391 | locus YEL003W, strain gim4, stronger effect = lower value 0.504 | locus YEL037C, strain rad23, stronger effect = lower value 0.552 | locus YEL061C, strain CIN8 (second series), stronger effect = lower value 0.694 | locus YEL061C, strain CIN8, stronger effect = lower value 0.39 | locus YER015W, strain faa2, stronger effect = lower value 0.39 | locus YER016W, strain bim1, stronger effect = lower value 0.675 | locus YER110C, stronger effect = lower value 0.412 | locus YER111C, strain swi4, stronger effect = lower value 0.566 | locus YER155C, strain BEM2 (second series), stronger effect = lower value 0.441 | locus YER155C, strain BEM2, stronger effect = lower value 0.276 | locus YER167W, strain BCK2, stronger effect = lower value 0.245 | locus YFR010W, strain ubp6, stronger effect = lower value 0.557 | locus YGL078C, strain dbp3, stronger effect = lower value 0.872 | locus YGL086W, strain mad1, stronger effect = lower value 0.291 | locus YGL167C, strain pmr1, stronger effect = lower value 0.554 | locus YGL173C, strain kem1, stronger effect = lower value 0.248 | locus YGL227W, strain vid30, stronger effect = lower value 0.777 | locus YGL240W, strain doc1, stronger effect = lower value 0.442 | locus YGL248W, strain PDE1, stronger effect = lower value 0.21 | locus YGL253W, strain hxk2, stronger effect = lower value 0.295 | locus YGR078C, strain PAC10, stronger effect = lower value 0.182 | locus YGR135W, strain pre9, stronger effect = lower value 0.394 | locus YGR252W, strain gcn5, stronger effect = lower value 0.456 | locus YHR013C, strain ard1, stronger effect = lower value 0.427 | locus YHR027C, strain rpn1, stronger effect = lower value 0.349 | locus YHR030C, strain SLT2, stronger effect = lower value 0.613 | locus YHR079C, strain IRE1 (second series), stronger effect = lower value 0.434 | locus YHR079C, strain IRE1, stronger effect = lower value 0.67 | locus YHR094C, strain hxt1, stronger effect = lower value 0.417 | locus YHR129C, strain ARP1, stronger effect = lower value 0.216 | locus YHR142W, strain chs7, stronger effect = lower value 0.339 | locus YHR200W, strain rpn10, stronger effect = lower value 0.488 | locus YIL066C, strain RNR3, stronger effect = lower value 0.174 | locus YIL073C, strain SPO22, stronger effect = lower value 0.221 | locus YIL125W, strain kgd1, stronger effect = lower value 0.864 | locus YIR030C, strain dcg1, stronger effect = lower value 0.466 | locus YJL092W, strain hpr5, stronger effect = lower value 0.665 | locus YJL095W, strain BCK1 (second series), stronger effect = lower value 0.22 | locus YJL095W, strain BCK1, stronger effect = lower value 0.0992 and 0.647 | locus YJL115W, strain asf1, stronger effect = lower value 0.644 | locus YJL129C, strain trk1, stronger effect = lower value 0.33 | locus YJL134W, strain LCB3, stronger effect = lower value 0.309 | locus YJL154C, strain vps35, stronger effect = lower value 0.718 | locus YJL164C, strain tpk1, stronger effect = lower value 0.414 | locus YJL166W, strain qcr8, stronger effect = lower value 0.446 | locus YJL168C, strain set2, stronger effect = lower value 0.52 | locus YJL187C, strain SWE1 (second series), stronger effect = lower value 0.192
inactive: locus YDR195W, strain ref2 0.892
